Test results reported in PubChem BioAssay (NCI).
This is part of a sample that, as a whole, favours compounds with a hit. Of some 79,000 tested, about 15% had one in any assay. Cut-off read from the data, not from the text of the source: active = growth inhibition above about 70%; inactive = the rest.

How the values were obtained:
[1] = NCI Yeast Anticancer Drug Screen. Data for the rad50 strain (AID 155);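 note: 0% = growth of vehicle-only cultures of the same strain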; settings: S. cerevisiae rad50 strain growth inhibition; at 50.0 µM; hits give high values
How it was run: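 Cells are treated with compound, grown, and their growth is then scored against vehicle-only cultures of the same repair-deficient yeast strain.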

[2] = NCI Yeast Anticancer Drug Screen. Data for the mec2-1 strain (AID 157); settings: S. cerevisiae mec2-1 strain, at 50.0 µM, hits give high values
How it was run: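 Cells of the genetically defined mec2-1 yeast strain are incubated with test compound. Inhibition of growth is calculated against vehicle-treated controls.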

[3] = NCI Yeast Anticancer Drug Screen. Data for the sgs1 mgt1 strain (AID 161);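 note: 0% = growth of cultures given vehicle only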; settings: S. cerevisiae sgs1 mgt1 strain, at 50.0 µM, hits give high values
How it was run: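 Test agents were incubated with a DNA-repair-mutant yeast strain. Growth was then read and compared against vehicle-treated controls.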

[4] = NCI Yeast Anticancer Drug Screen. Data for the cln2 rad14 strain (AID 165);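 note: 0% = growth equal to vehicle treated cultures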; settings: S. cerevisiae cln2 rad14 strain, at 50.0 µM, hits give high values
How it was run: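 The screen exposed genetically defined yeast (cln2 rad14) to test compounds and scored growth inhibition relative to vehicle-treated controls.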

[5] = NCI Yeast Anticancer Drug Screen. Data for the bub3 strain (AID 167); settings: S. cerevisiae bub3 mutant strain, at 50.0 µM, hits give high values
How it was run: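 Part of a panel of yeast mutants defective in DNA damage repair or cell cycle regulation. Each strain is grown with compound, and inhibition is calculated relative to solvent-treated cultures.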

[6] = NCI Yeast Anticancer Drug Screen. Data for the mlh1 rad18 strain (AID 175); settings: S. cerevisiae mlh1 rad18 strain growth inhibition; at 50.0 µM; hits give high values
How it was run: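 Compound-treated yeast growth, normalised to vehicle controls. Strain bears defined DNA repair mutations.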

Measured: growth inhibition

O=C(Nc1ccccc1)OC1OC(COC(=O)c2ccccc2)C(OC(=O)c2ccccc2)C1OS(=O)(=O)c1ccc([N+](=O)[O-])cc1 (stereo unspecified)
inactive: [1] -18.1% | [2] 0.15% | [3] -18.2% | [4] -25.6% | [5] -13.1% | [6] -15.8%

O=C(O)CC1CC(=O)OC1(c1ccccc1)c1ccccc1 (stereo unspecified)
inactive: [1] 18% | [2] 11.6% | [3] 20.9% | [4] 2.8% | [5] 8.15% | [6] 6.45%

O=C(O)CCC(=O)Nc1ccc(Cl)cc1
inactive: [1] 8% | [2] 5.7% | [3] -0.05% | [4] -16.1% | [5] 5.15% | [6] 5.55%

C[CH2][Sn]([CH2]C)([O][P+](=O)C[Si](C)(C)c1ccccc1)[O][P+](=O)C[Si](C)(C)c1ccccc1 (stereo unspecified)
inactive: [1] 3.8% | [2] 29.6% | [3] 12.7% | [4] -3.55% | [5] -3.35% | [6] 17.9%

CS/C(=C\c1ccc2cc(C)ccc2[n+]1C)N1CCOCC1
inactive: [1] 7.25% | [2] -3.85% | [3] -16% | [4] -2.05% | [5] -45.6% | [6] -56.5%

O=C(O)/C=C/c1cnc[nH]1
inactive: [1] -4.9% | [2] -2.3% | [3] -5.65% | [4] 11.9% | [5] 9.65% | [6] -1%

COc1ccccc1N(CN1C(=O)CCC1C(=O)O)C(C)=O (stereo unspecified)
inactive: [1] 9.2% | [2] 10.4% | [3] -4% | [4] 7.25% | [5] -9.1% | [6] -37.9%

CC1CN(C(=S)Nc2ccccc2)C(C)CN1CCO (stereo unspecified)
inactive: [1] 58.5% | [2] 1.6% | [3] 14.2% | [4] -39% | [5] -3.9% | [6] 16.6%

C=C(CBr)CCCCC
inactive: [1] 65.1% | [2] 23.3% | [3] 62.6% | [4] 14.1% | [5] 29.8% | [6] 0.55%

CCOC(=O)C(CCN(C)C)(CCN(C)C)c1ccccc1
inactive: [1] -6.3% | [2] -2.75% | [3] 21.6% | [4] -30.2% | [5] -13% | [6] -2.75%

CCCCNC(=O)c1cc(S(=O)(=O)n2cc[nH]c2=O)c(SC)cc1Cl
inactive: [1] 4.1% | [2] 2.7% | [3] 15.8% | [4] -2.75% | [5] -5.05% | [6] 31.2%

NC1=NS(=O)(=O)Nc2nc(-c3ccccc3)c(-c3ccccc3)nc21
inactive: [1] -24.6% | [2] -10.2% | [3] 12.5% | [4] -0.85% | [5] 2.6% | [6] 7.3%

Cn1cnc(=O)c2n[nH]nc21
inactive: [1] 3.95% | [2] 16.6% | [3] -1.1% | [4] -1.45% | [5] -11.4% | [6] 0.65%

CC(=O)Oc1ccc2c(c1)CC[C@@H]1C2[C@@H](O[N+](=O)[O-])C[C@@]2(C)C1CC[C@@H]2O[N+](=O)[O-] (stereo partly specified)
inactive: [1] 24.4% | [2] 7.9% | [3] 15.2% | [4] 10.1% | [5] 10.1% | [6] 14.8%

O=C1C(=C(C(F)(F)Cl)C(F)(F)Cl)C2CCC1C2 (stereo unspecified)
inactive: [1] 12% | [2] -3.35% | [3] 14.3% | [4] 14.6% | [5] 21.2% | [6] 7.7%

CN1CCC(=C2c3ccccc3CC(O)c3sccc32)CC1 (stereo unspecified)
inactive: [1] 24.2% | [2] 5.7% | [3] -16.6% | [4] 3.5% | [5] 9.2% | [6] 39%

CCC(C)(CCC(C)C)c1ccncc1 (stereo unspecified)
inactive: [1] -3.45% | [2] 9.3% | [3] -0.05% | [4] -8.45% | [5] -0.75% | [6] 3.05%

O=C(O)CNCc1ccc2c(c1)OCCO2
inactive: [1] 6.7% | [2] 15.7% | [3] -10.4% | [4] -3.35% | [5] -3.5% | [6] -15.8%

Cc1cnc2c(C)ccc([N+](=O)[O-])c2c1NCCCN(C)C
inactive: [1] 34.2% | [2] 13.8% | [3] 12.7% | [4] 2.45% | [5] 16.9% | [6] 52%

CCOC(=O)CCc1c(C)c2c(O)cc(O)cc2oc1=O
inactive: [1] 3.25% | [2] -3.5% | [3] -19.5% | [4] 8.3% | [5] -42.9% | [6] 20.7%

COc1ccc(C)cc1NC(=S)NC(=O)c1ccc(Cl)cc1Cl
inactive: [1] 1.7% | [2] 13.7% | [3] 8.15% | [4] -12.6% | [5] 4.7% | [6] 0.75%
